Screens: PubChem, National Center for Advancing Translational Sciences (NCATS)
FLuc counter: qHTS profiling assay for firefly luciferase inhibitor/activator using purifed enzyme and Km concentrations of substrates (counterscreen for miR-21 project); Luciferin 4-monooxygenase (Photinus pyralis), P08659; purified FLuc, Km substrates, luminescence inhibition; Potency, µM (titrated, usually from 57.5 µM), usual class: inhibitors; hit rate 6.9% among 360,000; AID 588342, 2011; note: nearly all actives have a fitted effect of over 55% in size
Target sequence (P08659 whole entry, looked up): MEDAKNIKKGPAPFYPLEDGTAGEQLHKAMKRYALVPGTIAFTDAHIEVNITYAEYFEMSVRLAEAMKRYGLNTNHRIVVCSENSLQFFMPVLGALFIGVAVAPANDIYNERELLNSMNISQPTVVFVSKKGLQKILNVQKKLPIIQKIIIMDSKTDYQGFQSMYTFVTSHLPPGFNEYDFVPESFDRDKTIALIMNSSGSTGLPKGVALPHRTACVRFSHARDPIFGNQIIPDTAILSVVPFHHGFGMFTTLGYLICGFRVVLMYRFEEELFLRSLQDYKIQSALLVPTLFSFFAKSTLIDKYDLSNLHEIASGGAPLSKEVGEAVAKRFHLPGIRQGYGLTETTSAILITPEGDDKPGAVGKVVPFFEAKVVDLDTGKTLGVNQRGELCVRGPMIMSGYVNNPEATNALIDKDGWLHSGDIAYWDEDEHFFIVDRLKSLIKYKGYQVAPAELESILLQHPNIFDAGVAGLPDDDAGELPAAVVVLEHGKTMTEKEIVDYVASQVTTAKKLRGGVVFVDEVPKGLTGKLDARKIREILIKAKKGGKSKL
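Purified P. pyralis luciferase, 10 nM final, with Km-level 10 uM D-luciferin and 10 uM ATP in 50 mM Tris acetate pH 7.5, 10 mM Mg acetate, 0.01% Tween-20, 0.05% BSA; 6-point qHTS titration about 60 µM downward; luminescence read.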
Rab9 promoter act: qHTS Assay for Rab9 Promoter Activators. Huh7 Rab9 promoter-luciferase reporter, luminescence, 24 h. Potency, µM (highest dose often 9.22 µM), most hits filed as activators. hit rate 2.8% among 320,000; note: nearly all actives have a fitted effect of over 60% in size
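Huh7 cells stably carrying a Rab9 promoter-luciferase reporter, 1500 cells per well in OP-MEM I with 10% FBS, treated with compound 24 hours at 37C. Luciferase activity read by luminescence after 10 minutes with Amplite reagent.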
uPA generation: qHTS for Inhibitors of Cell Surface uPA Generation; cell surface uPA generation assay, qHTS; Potency, µM (highest dose often 38.3 µM), usual class: inhibitors; hit rate 0.31% among 330,000; AID 540303, 2011; active = well fitted inhibition curve with a large enough effect; inconclusive = small, poorly fitted or top-dose-only effect; inactive = no such curve, though single readings can be large or run the other way; tested in mouse RAW 264.7 cells; note: nearly all actives have a fitted effect of over 55% in size
NPC1 promoter act: qHTS Assay for NPC1 Promoter Activators; hit rate 2.4% among 320,000; AID 485313, 2010; Huh7 NPC1 promoter luciferase reporter, 24 h; Potency, µM (titrated, usually from 9.22 µM), hits mostly activators; note: nearly all actives have a fitted effect of over 60% in size
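NPC1 promoter–luciferase Huh7 cells; 24 h compound; luminescence.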
ELG1 genotoxic: qHTS screen for small molecules that induce genotoxicity in human embryonic kidney (HEK293T) cells expressing luciferase-tagged ELG1; HEK293T ELG1-luciferase reporter, luminescence, 16 h; Potency, µM (top dose mostly 46 µM), actives largely listed as activators; hit rate 1.3% among 330,000; AID 504466, 2011; note: nearly all actives have a fitted effect of over 60% in size
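ELG1-luciferase HEK293T cells, 2,000/well; compound pinned in; 16 hr, 37 °C, 5% CO2; ONE-Glo, 30 min RT; luminescence on CCD imager.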
SMN2 splice up: qHTS Assay for Enhancers of SMN2 Splice Variant Expression. HEK293 SMN2-luciferase splicing reporter, luminescence, 30-36 h. Potency, µM (titrated, usually from 46.1 µM), most hits filed as activators. hit rate 2.8% among 210,000; note: nearly all actives have a fitted effect of over 55% in size
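qHTS luciferase splicing reporter: luminescence rises when SMN2 exon 7 is included in transfected HEK293 cells. Compound exposure lasted 30-36 h at 37C, with 4.5 mM final sodium butyrate as control, followed by a ONE-Glo read.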
Each line names hits and unclear results; the compound was inactive in the other large screens. In the library only some 7.3% were active in any assay of this set; here they are far more common. Unless noted, calls come from the whole dose curve; as a rule, active = well fitted curve in the direction sought with a large enough effect; inconclusive = small, poorly fitted or top-dose-only effect, or another doubt; inactive = no such curve, though single readings can be large; an effect the other way counts as inactive or inconclusive.

Cc1cc(NC(=O)CCC(=O)N(Cc2ccccc2)C2(C(=O)NC3CCCCC3)CCCC2)no1	none
Cc1c(C)c2cc3c(c(C)c2oc1=O)OCN(CCc1ccccc1)C3	none (no result: Rab9 promoter act, uPA generation, NPC1 promoter act, ELG1 genotoxic)
Cn1c(NC(=O)c2ccc(Cl)cc2Cl)cc(=O)n(C)c1=O	none
Cc1cc2n(n1)C(c1ccc3c(c1)OCO3)Nc1c(C)cccc1-2 (centres undefined)	SMN2 splice up 4µM
CCn1c(SCC(=O)c2ccc3c(c2)OCCO3)nnc1C(C)C	FLuc counter inconclusive, Rab9 promoter act inconclusive, NPC1 promoter act inconclusive
COC(=O)[C@H]1O[C@@H](c2cc(OC)c(C)c(OC)c2O)[C@H](C)[C@@H](O)[C@H]1C	none (no result: FLuc counter, Rab9 promoter act, uPA generation, NPC1 promoter act, ELG1 genotoxic)
O=C(N=C1c2ccccc2CN1c1ccc(F)c(Cl)c1)c1cccnc1Cl	FLuc counter 15.1µM, Rab9 promoter act inconclusive, NPC1 promoter act inconclusive, ELG1 genotoxic inconclusive, SMN2 splice up 11.2µM (no result: uPA generation)
Cc1ccnc(Nc2nc(-c3ccc(O)cc3O)cs2)c1	FLuc counter 17µM, Rab9 promoter act inconclusive, uPA generation inconclusive, NPC1 promoter act inconclusive (no result: SMN2 splice up)
O=C(Nc1ccc(-c2nc3ncccc3o2)cc1)c1ccco1	FLuc counter 8.5µM, Rab9 promoter act 1.6µM, NPC1 promoter act 2.5µM, ELG1 genotoxic inconclusive, SMN2 splice up inconclusive
COCCCn1c(=S)[nH]c2sc3c(c2c1=O)CCCC3	FLuc counter 19µM (no result: SMN2 splice up)
COc1ccc(CCNC(=O)c2cc(Sc3cccc(Cl)c3)nc3ccccc23)cc1OC	none (no result: Rab9 promoter act, uPA generation, NPC1 promoter act, ELG1 genotoxic, SMN2 splice up)
CCOC(=O)Cn1c(=O)n(-c2ccccc2OC)c2nc(-c3ccccc3C)nc(C(N)=O)c21	none (no result: Rab9 promoter act, uPA generation, NPC1 promoter act, ELG1 genotoxic, SMN2 splice up)
C/C(=N\NC(N)=O)C1CC(Cc2ccccc2)C(=O)O1 (centres undefined)	none (no result: SMN2 splice up)
CCCCNC(=S)Nc1ccc(-c2nc3ccc(C)cc3s2)cc1	FLuc counter 1.7µM, Rab9 promoter act 2.8µM, NPC1 promoter act 3.5µM, ELG1 genotoxic 4.6µM, SMN2 splice up 3.5µM
COc1ccc2c(c1)O[C@@H](c1cccc(C(F)(F)F)c1)[C@H](OC(=O)NS(=O)(=O)c1ccc(C)cc1)C2=O	none (no result: FLuc counter, Rab9 promoter act, uPA generation, NPC1 promoter act, ELG1 genotoxic)
CC(=O)NCCNC(=O)CCCc1nnc2n(CCC(C)C)c(=O)c3sccc3n12	none (no result: Rab9 promoter act, uPA generation, NPC1 promoter act, ELG1 genotoxic, SMN2 splice up)
Nc1c(-c2ccc(Cl)cc2)cnn1-c1cc(C(F)(F)F)cc(C(F)(F)F)c1	none (no result: SMN2 splice up)
Cc1ccc(CN2c3ccccc3S(=O)(=O)c3ccccc32)cc1	none (no result: Rab9 promoter act, uPA generation, NPC1 promoter act, ELG1 genotoxic, SMN2 splice up)
COc1ccc2nc(C)cc(N/N=C/c3ccc(F)cc3)c2c1	FLuc counter 16.9µM (no result: SMN2 splice up)
CCC1Oc2ccccc2C(=O)N(CC(=O)c2ccc3c(c2)OCCO3)C1=O (centres undefined)	FLuc counter 4.8µM, Rab9 promoter act inconclusive, NPC1 promoter act inconclusive, ELG1 genotoxic inconclusive (no result: SMN2 splice up)
CCCN1CCN(CCCNC(=S)Nc2ccc(OC)cc2)CC1	none
O=C1/C(=C/c2ccc(O)c(O)c2)SC(=S)N1Nc1ccccc1	FLuc counter 19µM (no result: SMN2 splice up)
COCC(=O)N1CCC2(CC1)CN(C(=O)Nc1ccccc1)C2	none (no result: FLuc counter, Rab9 promoter act, uPA generation, NPC1 promoter act, ELG1 genotoxic)
CCc1c(C)nc(SCC(=O)c2cccs2)c(C#N)c1C	FLuc counter 2.7µM, Rab9 promoter act inconclusive, NPC1 promoter act 3.2µM, ELG1 genotoxic 9.2µM, SMN2 splice up 16µM
O=S(=O)(c1ccc2c(c1)OCCO2)N1CCN(S(=O)(=O)c2ccc3c(c2)OCCO3)CC1	FLuc counter 0.6µM, Rab9 promoter act 0.4µM, NPC1 promoter act 0.35µM (no result: uPA generation, ELG1 genotoxic, SMN2 splice up)
COC(OC)c1ccnc(-c2ccc(OC(=O)c3ccc(F)cc3)cc2)n1	FLuc counter inconclusive
Nc1c(-c2ccc(Cl)cc2)cnn1-c1ccccc1	FLuc counter 4.78µM, Rab9 promoter act 0.891µM, NPC1 promoter act 2.24µM, ELG1 genotoxic 6.51µM (no result: SMN2 splice up)
CC(=O)N1CCOc2cc(S(=O)(=O)N(C)Cc3ccccc3)c(Cl)cc21	none (no result: Rab9 promoter act, uPA generation, NPC1 promoter act, ELG1 genotoxic, SMN2 splice up)
COc1ccc(OCCOC(=O)c2cccs2)cc1	FLuc counter 17µM, ELG1 genotoxic 23µM
Cc1ccc(CN/C=C/C(=O)c2ccc(Br)cc2)cc1	FLuc counter 17µM
CCCC(=O)N1CCN(c2nc3ccc(Cl)cc3s2)CC1	FLuc counter 12µM, Rab9 promoter act inconclusive, uPA generation inconclusive, NPC1 promoter act inconclusive, ELG1 genotoxic inconclusive (no result: SMN2 splice up)
COC(=O)c1ccc(N2CCC(C)CC2)c(N)c1	FLuc counter 12µM, Rab9 promoter act inconclusive, NPC1 promoter act inconclusive, ELG1 genotoxic 18µM (no result: uPA generation)
O=C(N/N=C/c1ccncc1)c1ccccn1	FLuc counter inconclusive, Rab9 promoter act inconclusive, NPC1 promoter act inconclusive, ELG1 genotoxic inconclusive (no result: SMN2 splice up)
Cc1cc(C(=O)COC(=O)c2ccc(N)c([N+](=O)[O-])c2)c(C)n1Cc1ccc2c(c1)OCO2	FLuc counter inconclusive (no result: SMN2 splice up)
CNc1cc([N+](=O)[O-])ccc1OCc1ccccc1	FLuc counter 19µM (no result: SMN2 splice up)
COc1ccc(-c2csc(Nc3ncccc3C)n2)cc1OC	Rab9 promoter act inconclusive, NPC1 promoter act inconclusive, SMN2 splice up inconclusive
COc1ccccc1C(=O)Nc1cc(C)c(OCC(=O)N2CCOCC2)c(C)c1	FLuc counter inconclusive (no result: SMN2 splice up)
O=C(OCC(=O)N1CCN(c2ccccc2)CC1)c1cccc([N+](=O)[O-])c1	none (no result: SMN2 splice up)
CCNC(=O)c1ccc(NS(=O)(=O)c2ccc3[nH]c(=O)[nH]c3c2)cc1	FLuc counter 15µM, Rab9 promoter act 3.5µM, NPC1 promoter act 2.2µM, ELG1 genotoxic 7.3µM (no result: SMN2 splice up)
Cc1cccc(C#Cc2ccccc2)n1	FLuc counter 6µM, Rab9 promoter act 5µM, uPA generation inconclusive, NPC1 promoter act 5.8µM, ELG1 genotoxic 8.2µM, SMN2 splice up 13µM
